About 2,600 (16%) of roughly 16,000 compounds were called active. Not shown: some 20% with an inconclusive outcome. The list is a sample of the results. A number with no mark means an inactive call. Calls come from the whole dose curve; as a rule, active = well fitted curve in the direction sought with a large enough effect; inconclusive = small, poorly fitted or top-dose-only effect, or effect the other way; inactive = no such curve, though single readings can be large or run the other way.
molecular target: Cytochrome P450 2D6 (Homo sapiens) (UniProt P10635); test: Cytochrome panel assay with activity outcomes; details: recombinant CYP, pro-luciferin dealkylation, luminescence, p450-cyp2d6; series mostly up to 57.1 µM; activity, negative = inhibition: at the top concentration
% is set by controls: 0 for no effect and ±100 for the full control effect.

Cytochrome P450 2D6 (Homo sapiens), sequence (P10635 whole entry, looked up): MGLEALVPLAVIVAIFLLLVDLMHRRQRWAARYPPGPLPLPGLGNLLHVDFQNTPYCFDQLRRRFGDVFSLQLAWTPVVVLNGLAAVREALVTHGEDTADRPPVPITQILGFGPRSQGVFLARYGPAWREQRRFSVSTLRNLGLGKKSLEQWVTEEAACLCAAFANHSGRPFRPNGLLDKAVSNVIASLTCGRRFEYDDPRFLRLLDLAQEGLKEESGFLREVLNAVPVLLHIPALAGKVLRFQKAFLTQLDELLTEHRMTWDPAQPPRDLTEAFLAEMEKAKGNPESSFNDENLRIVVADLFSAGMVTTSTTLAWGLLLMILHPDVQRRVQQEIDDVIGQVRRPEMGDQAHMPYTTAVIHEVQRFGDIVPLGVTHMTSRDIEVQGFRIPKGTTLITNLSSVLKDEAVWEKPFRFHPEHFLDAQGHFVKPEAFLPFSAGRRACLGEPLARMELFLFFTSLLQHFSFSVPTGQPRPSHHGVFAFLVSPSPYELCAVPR

Structure (SMILES) | activity, negative = inhibition | AC50
COc1ccc(Nc2nc(N3CCCCC3)c3ccccc3n2)cc1 | – | 1.58 µM (active)
COC(=O)[C@@H]1CC[C@H](C)[C@@H](c2ccc(C)cc2)N1C(=O)c1ccc(/C=N\OC[C@@H](C)[C@H](OCc2ccccc2)C(C)C)cc1 | – | 3.98 µM (active)
O=S(=O)(c1ccccc1)c1cnc(-c2cccnc2)nc1-c1ccc(Cl)cc1Cl | -28% | –
COC(=O)C[C@@H]1O[C@H]1[C@H](C)[C@@H](OC)C(C)C | 5.88% [at 11.4 µM] | –
O=C(NC(Cc1ccccc1)C(=O)O)/C(=C\c1ccco1)NC(=O)c1ccc(Br)cc1 (stereo unspecified) | -2.43% | –
COC(=O)CSc1ccc(C#N)c(SCC(=O)OC)c1 | -2.77% | –
CC(=O)N1CCC2(CCCN(c3ccccc3)C2)CC1 | -9.94% | –
COCCn1c(=O)c(-c2ccccc2)nc2cnc(Nc3cccc(OC)c3)nc21 | -0.906% | –
COc1ccc(NC(=O)N2CC[C@@]3(CCCN(C(=O)c4cccc(F)c4)C3)C2)cc1 | 6.12% | –
COc1ccc([N+](=O)[O-])cc1N(CC(O)CN(CC(C)C)CC(C)C)S(=O)(=O)c1ccccc1 (stereo unspecified) | – | 0.398 µM (active)
CC(=O)N1CCC2(CC1)CN(C(c1ccccc1)c1ccccc1)C2 | 13.1% | –
N#Cc1cccc(-c2nc(NCc3cccnc3)c3ccccc3n2)c1 | -8.94% | –
COCCCNC(=O)C(=O)N/N=C/c1ccc(OCC(=O)Nc2cccc(Cl)c2C)c(OC)c1 | 11% | –
C[C@@H](C(=O)Nc1ccc2ccccc2c1)[C@@H]1C[C@@]1(C)[C@@H](NS(=O)(=O)c1ccc2ccccc2c1)c1ccccc1 | -9.37% | –
O=c1c(-c2cccc(F)c2)nc2cncnc2n1-c1ccccc1 | -9.29% | –
CCCCOc1ccc(-c2nnn(CC(=O)c3c[nH]c4ccccc34)n2)cc1 | 5.88% | –
COC(=O)[C@@]1(Cc2ccc(F)cc2)[C@@H]2[C@@H](CC(=O)[C@H]2CC(=O)C(=O)N2CCCC2)CN1C(=O)c1ccccc1 | 0.0192% | –
O=C(O)[C@@H](Cc1c[nH]c2ccccc12)C(=O)NO | 4.35% [at 11.4 µM] | –
OCCN1CCN(c2nc(N3CCCCC3)nc(N3CCCCC3)n2)CC1 | -15% | –
CCNC(=S)NNC(=O)c1cccc(Br)c1 | – | inactive
COC(=O)c1cc(=O)[nH]c(=O)[nH]1 | -4.62% [at 11.4 µM] | –
N#Cc1cccc(-c2cncnc2NCc2cccnc2)c1 | -9.2% | –
O=C1CC(N2CCOCC2)C(=O)N1c1cccc(Cl)c1 (stereo unspecified) | -1.45% | –
Cc1nc2cnc(N3CCNCC3)nc2n(-c2ccccc2)c1=O | -1.85% | –

Structure (SMILES) | activity, negative = inhibition | AC50
CN(C)c1nc(-c2ccccc2C(F)(F)F)nc2ccccc12 | – | 10 µM (active)
Cc1ccsc1/C=N/Nc1nc(Cl)c(Cl)cc1Cl | -15.6% | –
CCOc1ccc(C(=O)Cc2cc(OC)c(OC)cc2[N+](=O)[O-])cc1 | 6.77% | –
COc1ccccc1CNc1nc(-c2ccc3c(c2)OCO3)nc2ccccc12 | – | 10 µM (active)
CN(C)c1ncc2nc(-c3ccccc3)c(=O)n(CCc3ccccc3)c2n1 | -2.25% | –
CC[C@@H]1OC(=O)[C@H](C)[C@H](O[C@@H]2C[C@](C)(OC)[C@H](O)[C@H](C)O2)[C@H](C)[C@H](O[C@@H]2O[C@@H](C)C[C@@H](N(C)C)[C@@H]2O)[C@](C)(O)C[C@H](C)[C@@H]2N[C@H](COCCOC)O[C@H]([C@@H]2C)[C@]1(C)O | 8.43% [at 25.6 µM] | –
O=C(CSc1nnc(Cn2nnc3ccccc32)o1)Nc1cccc(Cl)c1 | – | 12.6 µM (active)
CN[C@@H]1NC(=O)c2ccccc2N1Cc1ccc(F)cc1 | 10.6% [at 11.4 µM] | –
Cn1cc(-c2nc3cnc(Oc4cccc(Cl)c4)nc3n(CCC#N)c2=O)c2ccccc21 | -4.89% | –
CCCn1nc2cc(C(=O)NCc3ccccc3OC)ccc2c1OCC | -22.4% | –
CS[C@]12C(=O)C[C@]3(C)[C@@H](CC[C@@]3(O)C(=O)CO)[C@@H]1CCC1=CC(=O)CC[C@]12C | 0.401% [at 11.4 µM] | –
CN(C)CCCN1c2ccccc2C(C)(C)c2ccccc21 | – | 3.98 µM (active)
COC(=O)[C@@]1(Cc2ccc(F)cc2)[C@H]2c3cc(C(=O)N4CCCC4)n(Cc4cccc5ccccc45)c3C[C@H]2CN1C(=O)c1ccccc1 | -0.395% | –
O=C(c1cc(C(F)(F)F)cc(C(F)(F)F)c1)N1CCC2(CCCN(Cc3nccs3)C2)CC1 | 14.6% | –
C#CCn1c(=O)c2c(ncn2C)n(C)c1=O | -6.36% | –
C[C@H](c1ccccc1)N1C(=O)[C@H]2[C@@H]3[C@H](O)[C@H](O)CC(=O)[C@H]3CC[C@H]2C1=O | 4.75% [at 11.4 µM] | –
CCCCOC(=S)NC(=O)c1sc2ccccc2c1Cl | -28.5% | –
Cc1ccc(-n2c(SCC(=O)N3CCOCC3)nnc2-c2cccnc2)cc1 | 0.21% | –
CCN(CC)S(=O)(=O)c1ccc2c3c(cccc13)C(=O)S2 | – | 12.6 µM (active)
CCC[C@H]1C[C@H](C(=O)N[C@H]([C@@H]2O[C@H](SC)[C@@H](O)[C@H](O)[C@@H]2O)[C@H](C)O)N(C)C1 | 2.09% [at 25.6 µM] | –
COc1ccccc1C1/C(=C(/O)c2ccccc2)C(=O)C(=O)N1CCO (stereo unspecified) | 10.7% | –
O=C(CCCCCn1c(=S)[nH]c2cc3c(cc2c1=O)OCO3)N1CCN(C2CCCCC2)CC1 | – | 8.91 µM (active)
c1ccc(CNc2nc(-c3ccoc3)nc3ccccc23)cc1 | – | 10 µM (active)
CN1CCC(=C2c3ccccc3CCc3sccc32)CC1 | – | 1.26 µM (active)

Structure (SMILES) | activity, negative = inhibition | AC50
COC(=O)C(NC(=O)c1ccc(Cl)cc1)(Nc1nc(C)cs1)C(F)(F)F (stereo unspecified) | -25.8% | –
Cc1cccc(C2NC(=O)c3c(sc(C)c3C)N2)c1O (stereo unspecified) | -12.8% | –
CCN(CC)S(=O)(=O)c1cccc2c(N(C)C)cccc12 | -11.4% | –
CC[N+](C)(CC)CCN1C(=O)c2ccccc2S1(=O)=O | -3.94% [at 11.4 µM] | –
O=c1cnc2cnc(N3CCOCC3)nc2n1Cc1ccc(F)cc1 | -9.25% | –
O=c1c2ccccc2nc2n1C(CSc1ccc(F)cc1)CN2 (stereo unspecified) | 0.0903% | –
O=c1c(-c2ccc(O)cc2)coc2cc(O)cc(O)c12 | 6.84% | –
CCCc1nnc(SCC(=O)O)n1/N=C/c1ccc2c(c1)OCO2 | -14.8% | –
O=S(=O)(c1ccccc1)N1CCC2(CCN(c3ncccn3)CC2)CC1 | 1.44% | –
CC(=O)NC1(c2ccc(F)cc2)CCN(C(=O)Nc2ccc(F)cc2F)CC1 | -3.83% | –
CN(C)c1ccc(/C=C2\SC(=S)N(Nc3ncc(C(F)(F)F)cc3Cl)C2=O)cc1 | 1.29% | –
COC(=O)COc1ccc(/C=C2/SC(=O)N(CC(=O)N3CCCC3)C2=O)cc1Br | 14% | –
COc1ccc(C2C(=O)N(C3CCCCCC3)CC(=O)N2Cc2ccccc2)cc1OC (stereo unspecified) | -2.33% | –
Cc1c(C(=O)O)oc2ccc(S(=O)(=O)NCc3ccc4c(c3)OCO4)cc12 | – | 15.8 µM (active)
COc1cccc(C2=NOC(C(=O)NCc3ccccn3)C2)c1 (stereo unspecified) | -3.24% | –
Cc1[nH]nc(Nc2ccccc2)c1[N+](=O)[O-] | – | 10 µM (active)
O=C(Nc1ccccc1)N1CCC2(CC1)CCN(C(=O)c1csnn1)CC2 | -11.4% | –
COC(=O)c1ccccc1NC(=O)c1ccc(COc2ccc(C)c(C)c2)o1 | -19.6% | –
COc1cccc(-c2cc(=O)c3ccccc3o2)c1N | – | 7.94 µM (active)
Cc1cc(S(=O)(=O)NCCN(C)C)c(C)s1 | -9.26% | –
CC1(C)C2([N+](=O)[O-])CN3CC1([N+](=O)[O-])CN(C2)C31CCCC1 | -6.83% | –
C=C1C=C(Br)C2(OCCCO2)[C@H]2OC12 (stereo partly specified) | 3.88% [at 11.4 µM] | –
CN1C2C=C(N(CCc3c[nH]c4ccccc34)C(=O)c3ccc(Cl)cc3)CC1CC2 (stereo unspecified) | – | 0.398 µM (active)
C=CCNC(=O)c1ccc(Cn2c(=S)[nH]c3cc4c(cc3c2=O)OCO4)cc1 | 8.13% | –

Structure (SMILES) | activity, negative = inhibition | AC50
COc1cccc(-c2[nH]nc3c2C(c2ccsc2)C(C#N)=C(N)O3)c1 (stereo unspecified) | -20.1% | –
O=C(Nc1ccc2ncccc2c1)Nc1ccc2ncccc2c1 | -10.5% [at 11.4 µM] | –
CC(=O)c1cc2c(cc1NC(=O)CCCC(=O)O)OCO2 | 4.35% | –
O=c1c(-c2cccs2)nc2cncnc2n1Cc1ccccc1 | -2.29% | –
O=C(Nc1cccnc1)C1COc2ccccc2O1 (stereo unspecified) | -8.2% | –
O=C(c1cccc(F)c1)N1CCC[C@@]2(CCN(c3ccncc3)C2)C1 | -2.32% | –
CCOc1ccc(N=C2NC(=O)C(CC(=O)O)S2)cc1 (stereo unspecified) | -2.86% | –
CCOc1cc(/C=C2/NC(=O)N(CC(=O)Nc3cccc(C)c3)C2=O)ccc1OC | 27.9% | –
CC(C)(C)C(=O)Nc1cccc(-c2nc3ccccc3c(=O)o2)c1 | -27.2% | –
N#CCCn1c(=O)c(-c2cccc(C#N)c2)nc2cnc(N3CCOCC3)nc21 | -0.118% | –
Cc1ccc2c(c1)N(CCC(=O)NCCN1CCOCC1)C(=O)CO2 | -18.8% | –
CC(=O)NC(NC(C)=O)c1ccc(Br)cc1 | 1.99% | –
N[C@@H](CSCc1ccc(I)cc1)C(=O)O | 3.9% [at 11.4 µM] | –
Cc1ccc(C(=O)Nc2ccccc2Oc2ccccc2)cc1[N+](=O)[O-] | -27% | –
CC[C@]1(O)C[C@@H]2CN(CCc3c([nH]c4ccccc34)[C@](C(=O)OC)(c3cc4c(cc3OC)N(C=O)[C@H]3[C@@](O)(C(=O)OC)[C@H](C(=O)OC)[C@@]5(CC)C=CCN6CC[C@]43[C@H]65)C2)C1 | 10.5% | –
COc1cccc2c1OC1(C)CC2/C(=C(\C)O)C(=O)N1 (stereo unspecified) | 7.2% | –
CS(=O)(=O)N1CCC[C@@]2(CCN(c3ccncc3)C2)C1 | -1.64% | –
CCOC(=O)c1sc(=N)n(-c2ccc(OC)cc2)c1C | -6.61% | –
Oc1c([C@H](Nc2ccccn2)c2ccccc2)ccc2cccnc12 | – | 0.316 µM (active)
O=C1OC2CC3CC1CC(O)(C3)C2 (stereo unspecified) | 2.14% | –
Cc1cc(C)c(S(=O)(=O)n2ccc(-c3ccc(OCCN(C)c4ccccn4)cc3)n2)c(C)c1 | 18.4% | –
CCOC(=O)c1c(-c2ccccc2)nc2ccccn12 | -9.25% | –
CN(Cc1n[nH]c(=S)n1C)S(=O)(=O)c1ccccc1 | -5.55% | –
Cc1cc(N)n2ncc(-c3ccc(Cl)cc3)c2n1 | 3.39% | –

— PubChem BioAssay AID1851 (National Center for Advancing Translational Sciences (NCATS), 2009)
